The structures appear in SMILES notation. Values joined by “and” are separate entries in the source; they are usually repeats but may differ in a detail not shown here. Identical values can stand only once. Screen size: about 430,000 compounds; about 2,600 (0.6%) were called active. The full list was thinned out, with actives kept by preference. Values without a mark were called inactive. No stated cut-off is given here; in the data, active means inhibition mostly above about 37% (no sharp cut-off); inactive means mostly below about 20%.

The test deals with PriA–SSB C-terminal tail interaction (Klebsiella pneumoniae). The test can be described thus: inhibitors of Klebsiella pneumoniae PriA binding to SSB C-terminal tail, primary screen, biochemical, AlphaScreen (AID 1272365).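 Further: plate controls were negative control peptide for no effect and reference peptide for full effect.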 The conditions noted are these: AlphaScreen SSBct-PriA binding, biotinylated peptide; at 33 µM, active compounds read high. In general terms: Bead proximity is the source of the signal in Alpha formats.
Take `CS(=O)(=O)N1CCN(C(=O)c2cnn3c2OCCC3)CC1`: the inhibition (commonly the change of the read-out against control, counted positive when it falls) is 6%.
On to `CC(C)(CC(=O)NCc1ccc(F)cc1)CC1=NS(=O)(=O)c2ccccc2N1`, for which the inhibition was -14%.
As to `CCCN1CCCc2cc(CCNC(=O)c3ccco3)ccc21`, the inhibition is 56% (active).
For `COCCN(Cc1ccncc1)C(=O)c1ccco1` the value was -8%.
For `COc1ccc(S(=O)(=O)N2CCOCC2)cc1NC(=O)Cc1coc2cc(C)ccc12` the value was -2.71%.
With `O=C(Oc1cccc(Oc2ccccc2)c1)N1CCCCC1`, the inhibition was -33%.
Take `COc1ccccc1C(=O)N1CCN=C1SCc1cccnc1`: the inhibition was -0.73%.
As to `CN1CCc2cc(C(CNC(=O)C(=O)Nc3ccccc3F)N(C)C)ccc21` (stereo not given), the inhibition was 14%.
Take `CC1CCCC(C)N1N=Cc1ccc([N+](=O)[O-])cc1` (stereo not given): the inhibition was 46.8% (active).
`CS(=O)(=O)N1CCC(CNC(=O)c2cc3ccccc3o2)CC1`: the inhibition is -23%.
For `COc1ccccc1CNC(=O)CSc1nc2c(-c3ccccc3)c[nH]c2c(=O)n1C1CC1` the value was -8%; for `CS(=O)(=O)N1CCC(CNC(=O)c2ccc(OC(F)(F)F)cc2)CC1`, -25%; for `COCCn1c(SCc2nc(-c3ccc(F)cc3)no2)nc2ccsc2c1=O`, -36%.
As to `CS(=O)(=O)N1CCC(CNC(=O)c2nc3ccccc3s2)CC1`, the inhibition was -21%.
As for `O=c1[nH]c(=S)[nH]c2sc3c(c12)CCC3`, the figure is 18%; as for `Cc1cnc(-c2ccccn2)nc1N`, 151% (active).
In the case of `O=C(CN1C(=O)COc2ccc(Cl)cc21)Nc1ccc(N2CCOCC2)cc1`, the inhibition is -6.86%.
Turning to `Cc1ccc(NC(=O)C(=O)NC[C@](C)(O)c2cccs2)cc1C`, the inhibition is -4%.
`Cc1ccc(NC2=NC(c3ccccc3)n3c(nc(C)cc3=O)N2)cc1` (stereo not given): the inhibition is -5.57%.
As for `CCn1cc(NC(=O)N2CCc3ccccc32)c2ccccc21`, the figure is 40% (active); as for `O=S(=O)(NCc1cc(C2CC2)n(C2CCCC2)n1)c1ccc(Br)s1`, -11%; as for `O=c1oc2ccccc2cc1-c1nc(-c2ccncc2)n[nH]1`, 0%.
Regarding `CC(OC(=O)CN1C(=O)COc2ccccc21)C(=O)NCc1ccc(F)cc1` (stereo not given), the inhibition was 4.53%.
As to `COCCOCc1ccc(O)c2ncccc12`, the inhibition is 114% (active).
For `O=[N+]([O-])c1cc(S(=O)(=O)N2CCCC2)ccc1NN=C1CCCC1` the value was 11.5%; for `C=CC(=O)Nc1ccc(Nc2ccnc(Nc3ccc(N4CCN(C)CC4)cc3)n2)cc1`, 56.7% (active).
For `CCSc1nnc(NC(=O)CSc2nnc(CNC(=O)c3cccs3)o2)s1` the value was -13%.
For the molecule `CC(=O)Nc1ccc(N2C(=O)c3cccc4cccc(c34)C2=O)cc1`, the inhibition was 5%.
As for `Cn1c(Nc2ccccc2)cc(=O)n(C)c1=O`, the figure is 43.6% (active); as for `Cc1cc(=O)n(CC(=O)Nc2ccc(C(F)(F)F)cc2)c(-c2ccncc2)n1`, -28%.
For `Cc1nc(-c2cccs2)sc1CNC(=O)c1ccc(=O)[nH]c1` the value was 5%; for `CC1Nc2ncnn2C(c2ccccc2)C1C(=O)Nc1ccccc1` (stereo not given), -3%; for `CC1CCN(c2ccc(C(=O)Nc3nnc(C4CC4)s3)cc2[N+](=O)[O-])CC1`, -10.1%.
Regarding `CSCC(C)(O)CNS(=O)(=O)c1cccc2ccccc12` (stereo not given), the inhibition was -6%.
`CCCNS(=O)(=O)c1ccc2c(c1)CCCN2C(C)=O`: the inhibition was -6.74%.
For the molecule `Cc1cccc(N=C2NN=C(c3c[nH]c4ccccc34)CS2)c1`, the inhibition is 48.7% (active).
As for `O=C(c1ccc(S(=O)(=O)N2CCCCC2)cc1)N(c1cccc(Cl)c1)C1C=CS(=O)(=O)C1` (stereo not given), the figure is -8%; as for `CCOC(=O)CNC(=O)NC1CC(=O)N(c2ccccc2)C1` (stereo not given), 32%.
For `COC(=O)N1CCc2c(sc(NC(=O)c3cccc(N4C(=O)CCC4=O)c3)c2C#N)C1` the value was -11%; for `COc1cc(/C=C2\Oc3cc(OCC(=O)O)ccc3C2=O)cc(OC)c1OC`, -2%.
In the case of `COC(=O)c1sccc1S(=O)(=O)NCc1ccc(C(=O)c2ccco2)s1`, the inhibition is -24%.
On to `N#C/C(=C\N1CCC(C(N)=O)CC1)C(=O)NCCc1ccccc1`, for which the inhibition was -13%.
As for `O=C(c1cc2ccccc2o1)N1CCN(C(=O)C2CC2c2ccccc2)CC1` (stereo not given), the figure is 2%.
On to `Cc1ccc2c(CC(=O)NCc3ccccc3Cl)cc(=O)oc2c1`, for which the inhibition was -3%.
For `O=C(CSc1ncc(-c2ccccc2)n1-c1ccc(F)cc1)N1CCCC1` the value was 43% (active); for `CS(=O)(=O)N1CCC[C@H]1C(=O)Nc1nc(-c2ccccn2)cs1`, 75% (active); for `COc1ccc(NC(=O)NCc2ccc3c(c2)OCO3)c(OC)c1`, -0.59%.
As for `COc1ccc(Br)c(C(=O)NCCCc2cnoc2)c1`, the figure is 4%; as for `Cn1cc(S(=O)(=O)Nc2ccc(CC(=O)N3CCOCC3)cc2)cn1`, 6%; as for `CN1CCN(c2nc3ccc(NC(=O)c4ccc5c(c4)OCO5)cc3s2)CC1`, -2%.
For `CSc1ccc(-c2ccccn2)nn1` the value was 148% (active).
On to `Fc1cc(Br)ccc1NC(=S)Nc1cccnc1`, for which the inhibition was -8.39%.
As for `Cn1cccc1-c1noc(CNC(=O)c2n[nH]c(=O)c3ccccc23)n1`, the figure is -3%; as for `O=C(Nc1ccc2c(c1)OCO2)c1ccc2nccnc2c1`, -19%.
Turning to `CC1(C)C(=O)NCCN1C(=O)Cc1ccc2c(c1)OCO2`, the inhibition was -2% and -8%.
As for `CCOc1ccc(C(=O)NCCNC(=O)c2ccc(NC(C)=O)cc2)cc1OCC`, the figure is -15%; as for `CCOc1cc(/C=C2/N=C(c3ccc(C(C)(C)C)cc3)OC2=O)cc(Cl)c1OS(C)(=O)=O`, 62.1% (active).
Turning to `COc1cc(NC(=O)Cc2c(C)noc2C)ncn1`, the inhibition was -19%.
As for `COc1ccc(N2CCn3c(SCC(=O)Nc4ccc(OC)cc4OC)nnc32)cc1`, the figure is -12%; as for `COc1ccc(C(=O)CC(SCCO)c2ccc(F)cc2)cc1OC` (stereo not given), -1%.

Values taken from PubChem BioAssay AID1272365 (Small Molecule Screening Facility, UW Madison, 2018).
